# Pf Dd2 growth = blocks growth of Plasmodium falciparum Dd2 parasites; P. falciparum Dd2 growth, SYBR Green, 72 h; hits give low values; activity change, % at 10 µM; actives 2.3% (n = 94,000); AID 1159554; in the data active means activity change below about -80%; inconclusive means no clear call, values can overlap the other calls
# T cruzi growth-1 = T. cruzi proliferation inhibition; T. cruzi beta-gal in NIH3T3, GalScreen luminescence, 90 h; inhibition, % at 8.34 µM; actives 5.9% (n = 77,000);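 active means mean inhibition above about 93%, with at least 55% of replicates each passing it, limit read from the data, passing the limit was not always enough; inconclusive means only one of those two conditions holds; inactive means neither condition holds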
# C diff HTS = C. difficile growth inhibition; Clostridium difficile clinical isolate growth, OD600, 24 h; hits give low values; growth activity, negative = inhibition, % at 16 µg/mL (by protocol); actives 0.25% (n = 86,000);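 active means mean growth activity at or below -80% and every replicate also at or below -80%; inconclusive means mean at or below -80% but some replicate above -80%; inactive means mean growth activity above -80%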;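 further: 0% = DMSO wells and -100% = levofloxacin 16 µg/mL wells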
# T cruzi growth-2 = inhibitors of T. cruzi proliferation; shares compounds with T cruzi growth-1; T. cruzi beta-gal in NIH3T3, GalScreen luminescence, 90 h; inhibition, % at 8.35 µM; actives 72% (n = 5,600);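 active means mean replicate inhibition above about 95% and at least 55% of replicates individually reaching it, limit read from the data; inconclusive means only one of the two criteria is met; inactive means neither criterion is met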
# T cruzi growth-3 = inhibitors of T. cruzi proliferation; T. cruzi beta-gal in NIH3T3, GalScreen luminescence, 90 h; inhibition, % at 2.09 µM; actives 21% (n = 5,600); shares compounds with T cruzi growth-1;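 active means mean inhibition above about 95%, with at least 55% of replicates also reaching it, limit read from the data; inconclusive means meets just one of the two conditions; inactive means meets neither condition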;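 further: plate controls were neutral control median for no effect and positive control median for full effect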
# 3T3 cytotox = cytotoxicity in mouse NIH/3T3 fibroblasts | shares compounds with T cruzi growth-1 | NIH/3T3 viability, CellTiter-Glo ATP luminescence, 90 h | cytotoxicity (signal decrease), % at 8.35 µM | actives 14% (n = 5,600) | AID 651742;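 active means mean signal decrease across replicates above about 35% based on untreated-well scatter, with enough replicates individually passing, limit read from the data; inconclusive means no rule stated though some were filed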;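 further: 0% = median of neutral control wells and 100% = median of positive control wells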
# 3T3 cytotox 2 = NIH/3T3 (mouse) viability loss. shares compounds with T cruzi growth-1. NIH/3T3 viability, CellTiter-Glo ATP luminescence, 90 h. inhibition, % at 24.9 µM. actives 56% (n = 5,600). AID 651744;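 active means mean loss of cell viability signal at or above a set limit, and enough replicates individually reaching it; inconclusive means meets only the mean limit or only the replicate share; inactive means meets neither condition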;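 further: 0% = median of neutral control wells and 100% = median of positive control wells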
# * = called active by the depositor; ? = inconclusive; · = no result given. Hits are enriched below; roughly 6.7% of the tested compounds scored in any of these assays.
SMILES,Pf Dd2 growth,T cruzi growth-1,C diff HTS,T cruzi growth-2,T cruzi growth-3,3T3 cytotox,3T3 cytotox 2
COc1ccc(NC(=O)N2CCCCN3[C@H](CO)[C@H](c4ccc(C#CCC(C)C)cc4)[C@@H]3C2)cc1,-90*,121*,-12,108*,96*,?,83*
Cc1ccc(S(=O)(=O)Nc2cccc3c2O[C@@H](CN(C)Cc2ccc(C(=O)Nc4ccccc4N)cc2)[C@@H](C)CN([C@@H](C)CO)C3=O)cc1,-70,·,8,·,·,·,·
COc1cccc(-c2ccc([C@H]3[C@@H](CO)N(C(=O)c4ccccn4)[C@H]3C#N)cc2)c1,-51,?,5,98*,117*,-3,99*
C[C@H]1CN([C@@H](C)CO)C(=O)c2cc(C#CC3CCCCC3)cnc2O[C@@H]1CN(C)S(=O)(=O)c1cccc(F)c1,-53,·,5,·,·,·,·
C[C@@H]1CN([C@H](C)CO)C(=O)Cc2cc(N(C)C)ccc2O[C@H]1CN(C)Cc1ccc(Cl)c(Cl)c1,13,58,·,·,·,·,·
C[C@@H]1CN([C@@H](C)CO)S(=O)(=O)c2ccc(-c3cccc(F)c3)cc2O[C@H]1CN(C)S(=O)(=O)c1ccc(F)cc1,-78,113*,9,101*,108*,49*,48*
CC(C)NC(=O)Nc1ccc2c(c1)CC(=O)N([C@H](C)CO)C[C@@H](C)[C@H](CN(C)C(=O)Nc1ccccc1)O2,11,-3,-10,·,·,·,·
OC[C@H]1[C@H](c2ccc(C#CC3(O)CCCC3)cc2)[C@@H]2CN(Cc3ccncc3)CCCCN12,-6,6,-1,·,·,·,·
C[C@H]1CN([C@@H](C)CO)C(=O)c2cc(NS(=O)(=O)c3cn(C)cn3)ccc2O[C@@H]1CN(C)Cc1ccc(C(=O)Nc2ccccc2N)cc1,22,?,·,65,8,6,-8
Cc1ccc(-c2cnc3c(c2)C(=O)N([C@@H](C)CO)C[C@H](C)[C@@H](CN(C)C(=O)Cc2cccnc2)O3)cc1,5,-142,-3,·,·,·,·
C[C@@H]1CN([C@@H](C)CO)C(=O)c2cc(NC(=O)Cc3ccccc3)ccc2O[C@@H](C)CCCCO[C@@H]1CN(C)S(=O)(=O)c1ccc(Cl)cc1,-85*,111*,-1,101*,65,-3,-2
Cc1ccc(S(=O)(=O)N[C@H]2CC[C@H](CCn3cc(C4CC4)nn3)O[C@@H]2CO)cc1,0,·,1,·,·,·,·
C[C@@H]1CN([C@H](C)CO)C(=O)c2cc(NC(=O)Nc3ccccc3)ccc2O[C@@H](C)CCCCO[C@@H]1CN(C)S(=O)(=O)c1ccccc1,-64,7,·,·,·,·,·
COCC(=O)N1CC(=O)N2[C@H](C1)[C@@H](c1ccc(-c3ccccc3C)cc1)[C@@H]2CO,1,·,-7,·,·,·,·
CCCC(=O)Nc1ccc2c(c1)OC[C@@H](C)N(Cc1nccs1)C[C@@H](C)[C@H](OC)CN(C)C2=O,-11,46,·,·,·,·,·
C[C@@H]1CCCCO[C@H](CN(C)C(=O)C2CCCCC2)[C@@H](C)CN([C@@H](C)CO)C(=O)c2cc(NS(C)(=O)=O)ccc2O1,·,-5,-1,·,·,·,·
COc1ccc(C#Cc2ccc([C@@H]3[C@@H](CO)N4CCCCN(C(=O)Nc5ccc(F)cc5)C[C@@H]34)cc2)cc1,-29,112*,0,102*,106*,4,104*
O=S(=O)(Cc1ccccc1)N1CCCCN2[C@H](CO)[C@@H](c3ccc(-c4cccnc4)cc3)[C@@H]2C1,-36,81,5,·,·,·,·
C[C@@H]1CCCCO[C@@H](CN(C)C(=O)Nc2ccc3c(c2)OCO3)[C@@H](C)CN([C@H](C)CO)C(=O)c2cc(NC(=O)CCCN(C)C)ccc2O1,9,111*,-8,?,12,5,7
C[C@@H]1CCCCO[C@@H](CN(C)Cc2ccc3c(c2)OCO3)[C@H](C)CN([C@H](C)CO)C(=O)c2cc(NC(=O)c3ccccc3)ccc2O1,-71,·,-6,·,·,·,·
C[C@H]1CN([C@@H](C)CO)S(=O)(=O)c2ccc(-c3ccncc3)cc2O[C@H]1CN(C)C(=O)Nc1ccc(C(F)(F)F)cc1,-7,74,8,·,·,·,·
CC(=O)N1[C@@H]2c3cccc(=O)n3C[C@H]1[C@H](CO)[C@H]2C(=O)N[C@@H](C)c1ccccc1,0,·,16,·,·,·,·
